HP1b binding inh: HTS for Inhibitors of HP1-beta Chromodomain Interactions with Methylated Histone Tails; Chromobox protein homolog 1 (Homo sapiens), P83916; AlphaScreen HP1-beta / biotin-H3K9me3 peptide binding; Potency, µM (series often up to 114 µM), inactives show at the highest dose activity change, negative = inhibition, hits mostly inhibitors; 390,000 tested, 0.56% active; AID 540317, 2011; note: nearly all actives have a fitted effect of over 70% in size
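Compound inhibition of the preformed complex between 50 nM HP1-beta and 50 nM biotinylated H3K9me3 peptide was read by AlphaScreen. Buffer was PBS pH 7.4 with 0.01% Tween-20. Incubations ran 30 min at room temperature, with 10 ug/mL donor/acceptor beads.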
GLS inh: qHTS for Inhibitors of Glutaminase (GLS); GLS enzymatic activity, qHTS titration; Glutaminase kidney isoform, mitochondrial (Homo sapiens), O94925; AID 624170, 2012; Potency, µM (series often up to 45.5 µM), inactives show top-dose activity change, negative = inhibition, actives largely listed as inhibitors; 410,000 tested, 0.21% active; note: % is set by controls: 0 for no effect and ±100 for the full control effect
Target sequence (O94925 whole entry, looked up, canonical isoform): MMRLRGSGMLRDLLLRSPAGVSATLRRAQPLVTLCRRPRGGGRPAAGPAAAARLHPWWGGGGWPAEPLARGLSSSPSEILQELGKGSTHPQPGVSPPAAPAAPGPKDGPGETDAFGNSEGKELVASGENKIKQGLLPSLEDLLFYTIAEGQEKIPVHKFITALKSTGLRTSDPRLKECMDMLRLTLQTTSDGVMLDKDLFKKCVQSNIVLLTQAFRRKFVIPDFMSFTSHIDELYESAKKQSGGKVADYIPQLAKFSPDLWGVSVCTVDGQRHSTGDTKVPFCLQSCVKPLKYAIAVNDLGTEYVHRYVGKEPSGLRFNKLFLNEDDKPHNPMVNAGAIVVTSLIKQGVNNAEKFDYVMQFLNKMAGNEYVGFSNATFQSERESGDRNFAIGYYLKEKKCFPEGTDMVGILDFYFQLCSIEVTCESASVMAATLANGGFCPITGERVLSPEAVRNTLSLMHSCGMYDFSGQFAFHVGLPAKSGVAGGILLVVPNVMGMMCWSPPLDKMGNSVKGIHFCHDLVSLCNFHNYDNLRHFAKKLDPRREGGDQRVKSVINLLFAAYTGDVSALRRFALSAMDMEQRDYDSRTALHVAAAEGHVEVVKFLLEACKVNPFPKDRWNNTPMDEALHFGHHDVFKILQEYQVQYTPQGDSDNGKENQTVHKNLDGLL
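Two-point fluorescence kinetic (t0, 30 min RT) for hKGA; glutamate detected via glutamate oxidase–HRP–Amplex Red. Substrate: 1 mM L-glutamine solution; buffer 45 mM KH2PO4, pH 8.2.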
BAZ2B block: qHTS Assay for Inhibitors of BAZ2B. AlphaScreen BAZ2B-H3K14Ac peptide displacement. Potency, µM (highest dose often 114 µM), without a hit: at the top dose activity change, negative = inhibition, hits mostly inhibitors. 360,000 tested, 4.4% active; note: % is set by controls: 0 for no effect and ±100 for the full control effect; nearly all actives have a fitted effect of over 60% in size
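AlphaScreen displacement: compounds (up to 110uM) incubated 30 min at room temperature with a preformed 50 nM BAZ2B/50 nM biotinylated H3K14Ac peptide complex in PBS pH 7.4 with Tween-20. Donor and acceptor beads at 10 ug/mL final added, 20 min light-protected before reading.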
G9a inh: qHTS Assay for Inhibitors of Histone Lysine Methyltransferase G9a | AID 504332, 2011 | G9a H3K9 monomethylation, AlphaScreen, 2 h | Potency, µM (highest dose often 102 µM), without a hit: at the top dose activity, negative = inhibition, actives largely listed as inhibitors | 350,000 tested, 8.8% active | Histone-lysine N-methyltransferase EHMT2 (Homo sapiens), Q96KQ7; note: % is set by controls: 0 for no effect and ±100 for the full control effect; nearly all actives have a fitted effect of over 75% in size
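Step 1: enzyme (final 20 nM) with compound, 15 min RT. Step 2: substrate peptide 500 nM and SAM 20 uM, 2 h RT. Step 3: anti-H3K9me1 antibody and AlphaScreen beads, 10 min, then plate read.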
JMJD2A Tudor: qHTS Assay for Inhibitors of JMJD2A-Tudor Domain; AlphaScreen JMJD2A-Tudor / H3K4me3 peptide binding; Potency, µM (highest dose often 114 µM), for inactives: at the highest dose activity change, negative = inhibition, actives largely listed as inhibitors; 390,000 tested, 4.4% active; note: % is set by controls: 0 for no effect and ±100 for the full control effect; nearly all actives have a fitted effect of over 50% in size
Numbers without * were called inactive; ? = inconclusive; / = not tested or not shown; [ ] = another dose, or the depositor's remark. This is a sample that favours compounds with a hit; in the whole collection about 10% have one here. Calls come from the whole dose curve; as a rule, active = well fitted curve in the direction sought with a large enough effect; inconclusive = small, poorly fitted or top-dose-only effect, or another doubt; inactive = no such curve, though single readings can be large; an effect the other way counts as inactive or inconclusive. Potency is the fitted concentration of half-maximal effect.

SMILES	HP1b binding inh	GLS inh	BAZ2B block	G9a inh	JMJD2A Tudor
O=C(O)c1ccc(/C=N/Nc2cccc(C(F)(F)F)c2)cc1	4.7%	14.1µM*	?	?	-23.1%
COc1nccnc1NS(=O)(=O)c1ccc(N=Cc2c(C)[nH]n(-c3ccc(C)c(C)c3)c2=O)cc1	-13.1%	8.3%	?	44.7µM*	?
CC1CCN(C(=O)CSc2nnc(-c3ccco3)o2)CC1	43.3%	13.6%	-4.3%	10.7%	-7.9%
CCn1c(=O)n(CCOC)c(=O)c2c3c(sc21)CCCC3	29.1%	-8.2%	6.1%	-45.7%[59 µM]	14.1%
Cc1ccc(C(C)C)c(OCCCNCc2cccnc2)c1	30.3%	-5.1%	-34.4%	50.1µM*	-7.0%
CCOc1ccc(-c2nc3c(C#N)c[nH]n3c2NC2CCCCC2)cc1	13.1%	12.6µM*	-4.9%	-5.0%[59 µM]	-20.9%
COC(=O)c1ccccc1NC(=S)N1CCN(c2ccc(OC)cc2)CC1	38.0%	-2.8%	/	?	56.2µM*
COc1ccccc1NCC(=O)c1ccc(Cl)cc1	?	19.6%	?	50.1µM*	?
COc1ccc(C)cc1Nc1n[n+](-c2ccccc2)c(-c2ccc(N(C)C)cc2)s1	?	10.7%	28.2µM*	50.1µM*	50.1µM*
CC1CCc2nc3ccc(S(=O)(=O)N4CCC(C(=O)NC(C)c5ccccc5)CC4)cc3c(C(=O)O)c2C1 (stereo not given)	13.3%	-4.8%	?	50.1µM*	-27.6%
Cc1cc(SCC(=O)N/N=C/c2ccc(O)cc2O)nc2ccccc12	12.7%	17.8%	-30.1%	6.7%	?
CC(=C/c1ccco1)/C=N/NC(=O)CSc1nnc(SCc2ccc(C)cc2)s1	?	13.0%	?	?	-26.9%
Cc1cccc(Nc2c(-c3ccsc3)nc3nc(C)cc(C)n23)c1	21.1%	15.4%	4.6%	-24.5%[59 µM]	4.5%
Cc1ccc(OCC(=O)N(Cc2ccc(N(C)C)cc2)CC2CCCO2)cc1C (stereo not given)	?	22.2%	31.6µM*	14.1µM*	50.1µM*
C[C@H](C(=O)C=[N+]=[N-])N1C(=O)c2ccccc2C1=O	/	/	-0.1%	17.2%[59 µM]	/
Cn1c(NC(=O)c2cc(-c3ccc4c(c3)OCO4)nc3ccccc23)cc(=O)n(C)c1=O	27.0%	-11.1%	-6.6%	-7.2%	-7.6%
COc1cc(/C=C/C(=O)OCC(=O)NC2CC2)cc(S(=O)(=O)N2CCc3ccccc32)c1OC	-0.3%	-3.4%	-23.1%	56.2µM*	-18.6%
O=C(Cn1c(=O)n(-c2cccc(C(F)(F)F)c2)c(=O)c2sccc21)NCC1CCCO1 (stereo not given)	8.8%	1.5%	-0.8%	7.5%	39.8µM*
COC(=O)C(C(=O)Nc1ncccn1)C1CCCCCC1 (stereo not given)	39.5%	0.2%	-22.7%	2.1%[12.7 µM]	-4.9%
CCOC(=O)Cn1c2c(c(=N)c3c1CCC3)CCCC2	28.0%	-1.1%	4.0%	22.7%	7.4%
CCN1CCCC1CN(Cc1cc2ccc(C)cc2[nH]c1=O)C(=S)Nc1ccc(OC)cc1OC (stereo not given)	9.8%	-22.3%	-29.4%	-14.4%	-25.5%
c1ccc(C2COC(c3cccs3)=N2)cc1 (stereo not given)	22.2%	-4.1%	7.2%	-2.6%	-7.7%
O=C(C1=C[C@H](c2ccc(Br)cc2)C[C@H](OCc2ccc(CO)cc2)O1)N1CCN(Cc2ccc3c(c2)OCO3)CC1	6.3%	3.5%	?	-29.1%[12.7 µM]	?
O=C(Nc1nccs1)c1cccnc1	3.5%	55.1%	-23.9%	28.3%	?
CC(C)(C)c1ccc(S(=O)(=O)N2CCC(O)(c3ccc(Cl)cc3)CC2)cc1	39.2%	-2.1%	-2.4%	-42.6%[59 µM]	-15.0%
SMILES	HP1b binding inh	GLS inh	BAZ2B block	G9a inh	JMJD2A Tudor
CCOC(=O)c1cc2c(=Cc3ccc(N(C)C)cc3)c3ccccc3n2[n+]1C	50.1µM*	29.2%	/	/	25.1µM*
O=C1C(F)=CC(COC(c2ccccc2)(c2ccccc2)c2ccccc2)OC1n1cc(F)c(=O)[nH]c1=O (stereo not given)	-12.8%	?	/	/	50.1µM*
Cc1ccc(C)c(NC(=S)c2nc3ccccc3s2)c1	-15.1%	-1.7%	4.4%	?	14.1µM*
CS(=O)(=O)c1ncc(Cl)c(C(=O)Nc2ccc(OC(F)F)cc2)n1	34.7%	17.7%	5.3%	28.2µM*	-9.6%
CC(=O)c1c(C)[nH]c(C(=O)OCc2ccc(Br)cc2)c1C	33.9%	6.4%	-20.3%	-1.3%	-17.5%
O=C(CSc1nc2ccc(NC(=O)C3CCCCC3)cc2s1)NCC1CCCO1 (stereo not given)	43.5%	9.7%	-0.8%	44.7µM*	-27.6%

Screens deposited in PubChem BioAssay by National Center for Advancing Translational Sciences (NCATS).
